# Test results from PubChem BioAssay AID1851 (National Center for Advancing Translational Sciences (NCATS), 2009).
# In all, about 16,000 compounds went through this assay and about 2,600 (16%) were called active. About 20% were inconclusive and are not listed. The list is a sample of the results. A number with no mark means an inactive call. Calls follow the shape of the dose curve; as a rule, active = well fitted curve in the direction sought with a large enough effect; inconclusive = small, poorly fitted or top-dose-only effect, or effect the other way; inactive = no such curve, though single readings can be large or run the other way.
# Molecular target: Cytochrome P450 2D6 (Homo sapiens) (UniProt P10635)
# Sequence (P10635 whole entry, looked up): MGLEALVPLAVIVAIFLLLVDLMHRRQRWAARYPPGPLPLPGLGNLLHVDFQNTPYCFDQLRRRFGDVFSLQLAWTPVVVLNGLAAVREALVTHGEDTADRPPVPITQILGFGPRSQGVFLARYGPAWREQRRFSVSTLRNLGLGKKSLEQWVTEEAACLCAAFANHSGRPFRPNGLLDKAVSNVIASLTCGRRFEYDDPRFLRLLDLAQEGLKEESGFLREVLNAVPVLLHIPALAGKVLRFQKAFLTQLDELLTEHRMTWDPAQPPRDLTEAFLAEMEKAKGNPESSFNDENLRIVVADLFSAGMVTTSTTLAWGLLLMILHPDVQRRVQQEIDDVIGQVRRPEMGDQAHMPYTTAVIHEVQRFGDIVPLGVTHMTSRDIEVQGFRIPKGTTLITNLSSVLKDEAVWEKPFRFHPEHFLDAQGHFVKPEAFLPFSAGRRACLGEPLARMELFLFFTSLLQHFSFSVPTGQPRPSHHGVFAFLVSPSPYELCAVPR
# Experiment: Cytochrome panel assay with activity outcomes
# Settings: recombinant CYP, pro-luciferin dealkylation, luminescence, p450-cyp2d6; series mostly up to 57.1 µM
# % is scaled to controls: 0 for no effect and ±100 for the full control effect.
SMILES,"activity, negative = inhibition",AC50
C[n+]1ccccc1/C=N\O,–,inactive
COC(=O)C/C=C\[C@@H](C)[C@@H](/C=N\O[C@@H](C)c1cn([C@H](CO)Cc2ccccc2)nn1)NS(=O)(=O)c1ccc(C)cc1,-17.6% [at 11.4 µM],–
COC(=O)[C@@H]1O[C@@H](SCCN)[C@@H](O)[C@H](O)[C@H]1O,-0.405% [at 11.4 µM],–
C[C@H]1CN(CCO)CCN1c1ccccc1,11.2% [at 11.4 µM],–
O=C(O)[C@H]1[C@H](C(=O)O)[C@H](C(=O)O)C[C@@H]1C(=O)O,-4.27% [at 11.4 µM],–
O=C(Cn1ccc([N+](=O)[O-])n1)NCc1cccs1,–,inactive
CCOC(=O)C1CCN(C(=O)C2CCN(c3nc4ccc(OC)cc4s3)CC2)CC1,–,inactive
O=C(O)C12CC3(C(=O)O)CC(C(=O)O)(CC(C(=O)O)(C1)C3=O)C2=O,-4.61% [at 11.4 µM],–
CCOc1ccc(-n2cc(C(=O)NCc3ccco3)c3cc(OC)c(OC)cc3c2=O)cc1,–,inactive
CC(=O)OC[C@@H]1O[C@H](C/C=N\O[C@@H]2O[C@H](COC(C)=O)[C@@H](OC(C)=O)[C@H](OC(C)=O)[C@H]2OC(C)=O)C=C[C@@H]1OC(C)=O,–,3.98 µM (active)
Cc1ccc(S(=O)(=O)N[C@H]2COC(=O)C/C=C\[C@H](C)[C@@H](NS(=O)(=O)c3ccc(C)cc3)COC(=O)C/C=C\[C@@H]2C)cc1,8.84% [at 11.4 µM],–
CCC(CC)C(=O)NCCN1CCN(C(=O)C(CC)CC)CC1,–,inactive
Nc1ncnc2c1ncn2CCCCC(=O)O,-3.98% [at 11.4 µM],–
O=C(NC(=S)Nc1nc(-c2ccc(Br)cc2)cs1)c1cccnc1,–,inactive
CC1(C)CC(NC(=O)c2ccc3c(c2)OCO3)CC(C)(C)N1,–,inactive
CO[C@@H]1COC(=O)[C@H]2CCCN2C(=O)[C@@H](C)COC(=O)CCC[C@H]1C,12% [at 11.4 µM],–
O=C(Cn1cnc2ccccc2c1=O)Nc1nnc(SCc2ccccc2)s1,–,inactive
CS(=O)(=O)Nc1cccc(-c2ccc3ncnc(NC4CCNCC4)c3c2)c1,–,inactive
CC(C)=CCC/C(C)=C/CO/N=C1/C[C@@H](O)[C@@H](O)[C@@H]2[C@@H]3C(=O)N(C4CCCCC4)C(=O)[C@H]3CC[C@@H]12,2.55% [at 11.4 µM],–
CC(C)NC(=O)N1CCC2(CC1)CCN(S(C)(=O)=O)CC2,–,15.8 µM (active)
CCC[C@@H]1C[C@@]1(CCC)C(NC(=O)OCc1ccccc1)c1ccc(-c2ccccc2)cc1 (stereo not given in full),–,7.94 µM (active)
COc1c(N2CCN(C(=S)Nc3ccc(F)cc3)C(C)C2)c(F)cc2c(=O)c(C(=O)O)cn(C3CC3)c12 (stereo not given),–,inactive
CO[C@@H]1COC(=O)[C@H]2CCCN2C(=O)C/C=C\[C@@H](C)[C@H](OC)COC(=O)[C@H]2CCCN2C(=O)C/C=C\[C@H]1C,9.95% [at 11.4 µM],–
NS(=O)(=O)c1cc2c(cc1Cl)N[C@@H](C(Cl)Cl)NS2(=O)=O,9.05% [at 25.6 µM],–
CCOc1ccccc1NC(=O)C(=O)NCC1CCCN1CC (stereo not given),–,inactive

SMILES,"activity, negative = inhibition",AC50
CC1(C)CC(=O)C/C(=N/NC(=O)CCCOc2ccc(Cl)cc2Cl)C1,–,inactive
Cc1ccc(CS(=O)(=O)Cc2ccc(C(=O)NCC3CCCO3)o2)cc1 (stereo not given),–,inactive
CCOc1cc(CNc2ccc(OC)cc2)cc(Br)c1OCC(=O)NC(C)(C)C,–,inactive
COc1ccc(/C=N\NC(=O)O)cc1,12.1% [at 11.4 µM],–
CCCCSc1nc(C)cc(NC(=S)Nc2ccc(OC)cc2)n1,–,inactive
CO[C@@H]1COC(=O)[C@H](CCSC)NC(=O)C/C=C\[C@@H](C)COC(=O)[C@@H]2CCCN2C(=O)C/C=C\[C@H]1C,11.2% [at 11.4 µM],–
COc1cccc(C2=NOC(C(=O)Nc3cccnc3)C2)c1 (stereo not given),–,11.2 µM (active)
CSCC[C@@H]1NC(=O)C/C=C\[C@@H](C)COC(=O)[C@H](C)COC1=O,10.5% [at 11.4 µM],–
CCC(C(=O)Nc1cccc(C(F)(F)F)c1)c1ccccc1 (stereo not given),–,inactive
O=C(c1coc(=O)c2ccccc12)N1CCN(Cc2ccccc2)CC1,–,inactive
Cc1cccc(Nc2ccccc2C(=O)OCC(=O)N(C)C2CCS(=O)(=O)C2)c1C (stereo not given),–,inactive
Cc1cccc(Nc2cc(Cl)nc(SCC(=O)O)n2)c1C,–,3.16 µM (active)
O=C(Nc1ccccc1)c1cc(-c2ccccc2Cl)no1,–,inactive
CCSc1nnc(-c2ccc(Cl)cc2)c2ccccc12,–,inactive
COCC(=O)N(C)c1nnc(-c2ccc([N+](=O)[O-])cc2)s1,–,inactive
CCN1CCN(c2nc(C)c3c(n2)CCCC3=O)CC1,–,inactive
CCCC1(C(=O)OC)C=C2C(=C(C(C)C)C(=O)C2C)CN1 (stereo not given),–,inactive
COC(=O)N1CCC[C@@]2(CCN(c3ccccn3)C2)C1,–,12.6 µM (active)
O=C(N[C@@H](c1ccccc1)[C@@H]1C[C@H]1C(=O)NCc1ccccn1)OCc1ccccc1,–,inactive
COc1ccc(O[C@H]2C=C[C@@H](c3ccccc3)O[C@H]2COC(=O)CC/C(C)=N\O[C@@H](C)c2cc(-c3c(C)cc(C)cc3C)no2)cc1,-7.29% [at 11.4 µM],–
COc1ccc(NC(=O)N2CCC3(CC2)CCN(C(=O)c2csnn2)CC3)cc1,–,inactive
CCOC(=O)c1ccc(Nc2nc(=O)c3cccnc3s2)cc1,–,inactive
Cc1noc(C)c1-c1cc(Nc2ccc(F)cc2)ncn1,–,inactive
Cc1ccc(S(=O)(=O)N(C)c2cc(S(=O)(=O)N3CCC(C)CC3)c(C)cc2C)cc1,–,inactive
COc1ccc(-n2c(=O)c(-c3cc(F)cc(F)c3)nc3cnc(N4CCNCC4)nc32)cc1,–,inactive

SMILES,"activity, negative = inhibition",AC50
Cc1cc(NC(=O)c2c([N+](=O)[O-])cnn2C)no1,–,inactive
c1csc(CNc2cc(-c3ccoc3)ncn2)c1,–,15.8 µM (active)
Cc1ccc(OCC(O)CNC(=O)c2ccccc2C(=O)O)cc1 (stereo not given),–,inactive
CCN1CCC[C@H]1CNC(=O)c1cc(S(N)(=O)=O)ccc1OC,-18.3% [at 25.6 µM],–
CCOC(=O)N/N=C1/C[C@@H](O)[C@@H](O)[C@@H]2[C@@H]3C(=O)N(CC)C(=O)[C@H]3CC[C@@H]12,7.29% [at 11.4 µM],–
CCn1c(=O)[nH]c2ccccc2c1=O,–,inactive
O=C(Nc1ccccc1Cl)c1ccccc1Cl,–,inactive
CC(=O)OC[C@H]1O[C@@H](ON=C(C)C)[C@H](OC(C)=O)[C@@H](OC(C)=O)[C@H]1OC(C)=O,–,3.16 µM (active)
CCCC[C@H](CC)CN=C(N)NC(N)=NCCCCCCN=C(N)NC(N)=NC[C@@H](CC)CCCC,–,3.16 µM (active)
CS(=O)c1ccccc1-c1nc(-c2cc(C(F)(F)F)cc(C(F)(F)F)c2)no1 (stereo not given),–,inactive
CC[n+]1c(/C=C/Nc2ccccc2)oc2ccccc21,–,1.41 µM (active)
O=C(c1cccc(F)c1)N1CCC2(CCCN(c3cccc(-c4ccccc4)c3)C2)CC1,–,inactive
CC1=C/C(=C(/c2ccc(O)c(C)c2)c2ccccc2C(=O)O)C=CC1=O,–,1.58 µM (active)
NS(=O)(=O)c1cc2c(cc1Cl)N[C@@H](CC1CCCC1)NS2(=O)=O,–,inactive
CN1CCN(C2=Cc3ccccc3Oc3ccc(Cl)cc32)CC1,–,0.0398 µM (active)
CCCCNC(=O)NS(=O)(=O)c1cnccc1Sc1ccc(Cl)cc1,–,inactive
Cc1noc(NS(=O)(=O)c2ccc(N/C=C\C(=O)c3ccc4c(c3)OCO4)cc2)c1C,–,inactive
CCOC(=O)CSc1ncc(OC)c(Sc2ccc(Cl)cc2)n1,–,inactive
CO/N=C(\C)CCN1CCCCc2nc(C)c(C)cc21,–,3.98 µM (active)
CCOC(=O)CCN1C(=O)[C@H]2[C@@H]3[C@H](O)[C@H](O)CC(=O)[C@H]3CC[C@H]2C1=O,-6.39% [at 11.4 µM],–
CCC1(c2ccccc2)C(=O)NCNC1=O,–,inactive
O=C(Nc1cccc(F)c1)N1CC[C@@]2(CCCN(C(=O)c3cnccn3)C2)C1,–,inactive
CO[C@H]1[C@@H](OC(N)=O)[C@H](O)[C@@H](Oc2ccc3c(O)c(NC(=O)c4ccc(O)c(CC=C(C)C)c4)c(=O)oc3c2C)OC1(C)C,–,inactive
COCCn1c(=O)c(-c2cc(F)cc(F)c2)nc2cnc(N3CCN(C)CC3)nc21,–,inactive
O=C1OCCC=C1[C@@H](O)CCc1ccccc1,-2.43% [at 11.4 µM],–
